The nature of assay [1]: A549 cell viability effects, profiling panel, calcein-AM fluorescence, 48 h, basal (AID 1162). Further: test concentration not given here. The conditions noted are these: higher = more signal.
Assay [2] is described as follows: adipocyte viability effects, profiling panel, cell-based, 3T3-L1 adipocytes, calcein-AM fluorescence, 48 h, basal (AID 1163). Further: test concentration not given here. The settings on record: 3T3-L1 adipocytes viability, higher = more signal.
Assay [3] in a line: HepG2 cell viability effects, profiling panel, calcein-AM fluorescence, 48 h, basal (AID 1164). Further: test concentration not given here. The settings on record: higher = more signal.
A short description of assay [4]: MM1S cell viability effects, profiling panel, calcein-AM fluorescence, 48 h, basal (AID 1165).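 Further: viability of MM1S multiple myeloma cells under basal unstimulated conditions; test concentration not given here.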 The settings on record: higher = more signal.
A short description of assay [5]: basal RPMI8226 viability, no added stimulus, profiling panel, cell-based, calcein-AM fluorescence, 48 h, PK04 Diversity Set (AID 1166).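 Further: cells grown under basal conditions without added stimulus; test concentration not given here.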 The settings on record: RPMI8226 myeloma viability, higher = more signal.
Assay [6] can be described thus: basal HepG2 mitochondrial membrane potential changes, profiling panel, cell-based, JC-1 fluorescence, 24 h, 100 nL compound (AID 1167). Further: test concentration not given here. The settings on record: higher = more signal.
Assay [7] is described as follows: basal 3T3-L1 adipocyte mitochondrial potential changes, profiling panel, cell-based, JC-1 fluorescence, 3T3-L1 adipocytes, 24 h, 100 nL compound (AID 1168). Further: test concentration not given here. The conditions noted are these: JC-1 mitochondrial fluorescence, higher = more signal, called active from +8 up or from −8 down.
Assay [8] can be described thus: basal RPMI8226 mitochondrial membrane potential changes, profiling panel, cell-based, JC-1 fluorescence, 24 h, 100 nL compound (AID 1169). Further: test concentration not given here. The settings on record: RPMI8226 myeloma, JC-1 mitochondrial potential fluorescence, higher = more signal.
Assay [9] is described as follows: basal MM1S mitochondrial membrane potential changes, profiling panel, cell-based, JC-1 fluorescence, 24 h, 100 nL compound (AID 1170). Further: test concentration not given here. The conditions noted are these: higher = more signal.
A short description of assay [10]: A549 lung cancer cell viability effects, profiling panel, resazurin fluorescence, 24 h, PK04 Diversity Set (AID 1171). Further: test concentration not given here. The settings on record: higher = more signal, called active from +8 up or from −8 down.
Assay [11] can be described thus: HepG2 liver cancer cell viability effects, profiling panel, resazurin fluorescence, 24 h, PK04 Diversity Set (AID 1172). Further: test concentration not given here. The conditions noted are these: higher = more signal.
Assay [12] in a line: basal S. cerevisiae growth modulation, no modifier, primary screen, OD600, strain BY4716, 24 h, basal condition (AID 1173). The settings on record: OD600, 24 h, higher = more signal, called active from +8 up or from −8 down.
Assay [13] is described as follows: MM1S myeloma cell viability, profiling panel, resazurin fluorescence, basal, 24 h, PK04 Diversity Set (AID 1174).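 Further: MM1S multiple myeloma cell line; test concentration not given here.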 The conditions noted are these: higher = more signal, called active from +8 up or from −8 down.
Assay [14] concerns the target Dihydroorotate dehydrogenase (quinone), mitochondrial (Plasmodium falciparum (isolate 3D7)) (UniProt Q08210). Put plainly: PfDHODH enzyme inhibitors, primary screen, biochemical, C-terminal His tag, absorbance 600 nm (AID 1175).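 Further: recombinant parasite enzyme with a five histidine tag at its C terminus; test concentration not given here.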 The settings on record: DCIP absorbance 600 nm, higher = more signal, called active from +8 up or from −8 down.
Assay [15] is described as follows: P. aeruginosa biofilm formation inhibitors, primary screen, strain PAO1, LB-PBS medium, absorbance 600 nm (AID 1176). Further: test concentration not given here. The conditions noted are these: P. aeruginosa PAO1 growth/biofilm, A600, 12 h; higher = more signal.
Assay [16] is described as follows: S. cerevisiae RM11-1a growth modifiers, primary screen, strain RM11-1a, OD600, basal, 24 h (AID 1177).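 Further: cultures grown under basal conditions with no added stressor; test concentration not given here.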 The conditions noted are these: OD600, 24 h, higher = more signal, called active from +8 up or from −8 down.
Assay [17] in a line: E. coli acrAB mutant growth effects, primary screen, E. coli filamentation inducers, strain DRC39, OD650, 24 h (AID 1178).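 Further: growth measured as culture turbidity by optical density at 650 nm; test concentration not given here.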 The conditions noted are these: higher = more signal, called active from +8 up or from −8 down.
Assay [18] in a line: E. coli acrAB mutant growth effects, primary screen, E. coli filamentation inducers, strain DRC39, OD650, 48 h (AID 1179).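 Further: screen aims at cell division blockers that make cells filament.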 The settings on record: E. coli DRC39 delta-acrAB growth, higher = more signal, called active from +8 up or from −8 down.
A short description of assay [19]: RPMI8226 myeloma cell viability, profiling panel, resazurin fluorescence, basal, 24 h, PK04 Diversity Set (AID 1180).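 Further: RPMI8826 multiple myeloma cell line at 5000 cells per well; test concentration not given here.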 The conditions noted are these: higher = more signal.
Assay [20] has as its target E3 ubiquitin-protein ligase XIAP (Homo sapiens) (UniProt P98170). Briefly: XIAP binders, primary screen, biophysical, small-molecule microarray, fluorescence 635 nm (AID 1181).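 Further: score merges 667 nm emission and signal to noise over triplicate slides.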 The conditions noted are these: small-molecule microarray binding, higher = more signal.

Here are results for nine compounds from PubChem BioAssay.

Calls of active or inactive are those of the source. Unless noted, how the calls were made is not given here.

Sequence of Dihydroorotate dehydrogenase (quinone), mitochondrial (Plasmodium falciparum (isolate 3D7)) (Q08210 whole entry, looked up): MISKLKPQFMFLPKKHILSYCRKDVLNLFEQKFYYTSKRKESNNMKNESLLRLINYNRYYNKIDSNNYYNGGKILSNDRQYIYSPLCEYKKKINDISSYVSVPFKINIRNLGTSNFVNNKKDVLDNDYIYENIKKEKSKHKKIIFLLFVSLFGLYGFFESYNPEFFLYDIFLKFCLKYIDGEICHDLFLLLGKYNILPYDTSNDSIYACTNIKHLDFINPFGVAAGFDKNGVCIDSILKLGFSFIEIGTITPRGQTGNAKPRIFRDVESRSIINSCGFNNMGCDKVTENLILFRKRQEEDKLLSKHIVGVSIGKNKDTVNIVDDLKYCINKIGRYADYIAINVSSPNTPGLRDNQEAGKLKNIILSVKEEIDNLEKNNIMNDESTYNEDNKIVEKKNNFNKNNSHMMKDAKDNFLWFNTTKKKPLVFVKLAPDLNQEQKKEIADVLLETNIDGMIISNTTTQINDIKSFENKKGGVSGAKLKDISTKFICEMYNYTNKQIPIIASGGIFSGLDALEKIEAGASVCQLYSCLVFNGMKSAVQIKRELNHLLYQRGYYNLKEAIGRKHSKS
Sequence of E3 ubiquitin-protein ligase XIAP (Homo sapiens) (P98170 whole entry, looked up): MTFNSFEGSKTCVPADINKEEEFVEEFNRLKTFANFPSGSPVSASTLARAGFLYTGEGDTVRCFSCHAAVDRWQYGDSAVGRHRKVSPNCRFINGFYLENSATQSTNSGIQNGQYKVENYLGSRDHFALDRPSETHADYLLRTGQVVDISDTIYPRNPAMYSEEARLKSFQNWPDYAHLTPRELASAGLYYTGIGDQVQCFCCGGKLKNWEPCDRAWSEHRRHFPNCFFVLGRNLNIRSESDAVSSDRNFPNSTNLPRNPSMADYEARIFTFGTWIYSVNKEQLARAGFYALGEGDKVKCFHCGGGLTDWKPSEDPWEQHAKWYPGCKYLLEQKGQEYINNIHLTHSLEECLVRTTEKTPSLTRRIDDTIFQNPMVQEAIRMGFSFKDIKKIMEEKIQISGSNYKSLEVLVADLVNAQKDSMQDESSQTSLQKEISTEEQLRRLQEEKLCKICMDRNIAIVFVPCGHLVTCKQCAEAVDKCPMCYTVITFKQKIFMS

As for `CN(C)C(=O)[C@@]1(Cc2ccccc2)N=C(c2ccc(OCCCO)cc2)O[C@H]1c1ccccc1`, the z-score in [1] was -0.518; in assay [2], 0.208; in [3] it was 0.64; in assay [4], -0.918; in assay [5], -3.24; in assay [6] it was 0.285. The z-score was 0.708 (inactive) in assay [7]; -0.0484 in assay [8]; -0.303 in [9]; 1.18 (inactive) in assay [10]; 1.6 in assay [11]; -1.92 (inactive) in assay [12]. Also, the z-score in [13] was 0.857 (inactive); in [15], -0.345 (inactive); in assay [16], 0.319 (inactive); in assay [17], 0.0862 (inactive); in assay [18], -0.146 (inactive); in assay [19] it was 1.16. Also, the composite z-score was -0.177 (inactive) in [14] and -0.205 in [20].
On to `COc1cc2c(cc1O)C(c1cccs1)N(Cc1cc3c(cc1Br)OCO3)CC2` (stereo not given), for which the z-score was -1.67 in assay [1]; -0.406 in assay [2]; -3.83 in [3]; -3.19 in assay [4]; -4.43 in [5]; -3.57 in assay [6]. In addition, the z-score in assay [7] is -0.0381 (inactive); in [8], -0.976; in [9], -0.488; in assay [10], -0.741 (inactive); in assay [11] it was -0.608; in [12], -1.4 (inactive). Moreover, the z-score is -0.511 (inactive) in assay [13]; -0.227 (inactive) in [15]; 0.488 (inactive) in assay [16]; -0.284 (inactive) in assay [17]; -1 (inactive) in assay [18]; -1.59 in [19]. For the same compound, the composite z-score in [14] is -1.88 (inactive); in [20], 0.483.
In the case of `COCCOC(=O)N1C(=O)[C@@]2(c3cc(C#CC4=CCCCC4)ccc31)[C@H](C(=O)Nc1nc3ccccc3s1)[C@H]1C(=O)O[C@H](c3ccccc3)[C@H](c3ccccc3)N1[C@@H]2c1ccc(O)cc1`, the z-score in [1] was 0.427; in [2] it was 0.217; in [3] it was 0.0981; in [4], -1.79; in [5], -1.62; in [6], -3.16. The z-score in assay [7] was -0.762 (inactive); in assay [8] it was -0.404; in assay [9] it was -0.54; in assay [10], -0.353 (inactive); in assay [11], -0.263; in assay [12] it was -0.344 (inactive). Besides, the z-score in [13] is -0.679 (inactive); in assay [15], 0.766 (inactive); in [16], -0.145 (inactive); in assay [17] it was -0.469 (inactive); in assay [18] it was -0.765 (inactive); in assay [19], -0.527. Besides, the composite z-score is 0.347 (inactive) in assay [14] and -0.138 in [20].
Turning to `CC[C@@H]1C=C(C(=O)O)[C@H](c2ccc(C#N)cc2)N1S(=O)(=O)c1ccc(C)cc1`, the z-score in [1] was -0.484; in [2], -0.364; in assay [3], -1; in [4], 0.492; in [5], -0.95; in [6], -0.968. For the same compound, the z-score in assay [7] is -0.552 (inactive); in [8] it was 0.875; in [9] it was -1.06; in assay [10], -0.858 (inactive); in [11], -0.835; in assay [12], 0.965 (inactive). The z-score in assay [13] is -0.933 (inactive); in assay [15], -0.0601 (inactive); in [16] it was -0.242 (inactive); in assay [17] it was -0.266 (inactive); in assay [18], -0.0211 (inactive); in [19], -1.21. Besides, the composite z-score is -1.93 (inactive) in assay [14] and 0.0153 in assay [20].
With `C=CC[C@]1(C(=O)N2CCOCC2)COC(c2ccc(OCCCO)cc2)=N1`, the z-score was -0.559 in assay [1]; 0.147 in [2]; -0.814 in [3]; -0.405 in [4]; -1.21 in [5]; -0.658 in assay [6]. For the same compound, the z-score was -0.142 (inactive) in assay [7]; 0.846 in assay [8]; -0.422 in assay [9]; 1.47 (inactive) in assay [10]; 1.31 in assay [11]; -1.37 (inactive) in assay [12]. For the same compound, the z-score in assay [13] was 0.574 (inactive); in [15] it was 0.124 (inactive); in assay [16] it was -0.19 (inactive); in [17] it was 0.904 (inactive); in assay [18], 0.46 (inactive); in [19] it was 0.0543. In addition, the composite z-score in assay [14] is -0.214 (inactive); in [20], 0.0055.
As to `CC(C)N1C(=O)c2ccccc2[C@@H](C(=O)NCCN2CCOCC2)[C@@H]1c1ccc(CO)cc1`, the z-score was 0.281 in assay [1]; -0.973 in assay [2]; 0.135 in [3]; -0.551 in assay [4]; 0.165 in [5]; -0.247 in assay [6]. In addition, the z-score was -1.26 (inactive) in [7]; 0.772 in assay [8]; 0.113 in assay [9]; 0.175 (inactive) in assay [10]; -0.229 in assay [11]; 0.525 (inactive) in assay [12]. Besides, the z-score is -0.401 (inactive) in assay [13]; 0.429 (inactive) in [15]; 0.985 (inactive) in [16]; 0.0059 (inactive) in assay [17]; -0.434 (inactive) in assay [18]; -0.0956 in [19]. Also, the composite z-score in assay [14] was 0.184 (inactive); in assay [20] it was -0.465.
With `COc1cc2c(cc1O)C(C1CC1)N(C)CC2` (stereo not given), the z-score in assay [1] was 0.368; in assay [2] it was 0.381; in assay [3], 0.575; in [4], 0.533; in [5], -0.393; in assay [6], 0.283. Further, the z-score in assay [7] was 0.883 (inactive); in [8], 0.0965; in assay [9] it was 1.87; in assay [10] it was -0.348 (inactive); in assay [11] it was 0.0514; in assay [12], -0.391 (inactive). In addition, the z-score in assay [13] is 0.509 (inactive); in [15] it was -0.572 (inactive); in assay [16], -0.0321 (inactive); in [17], 0.115 (inactive); in assay [18], 0.0029 (inactive); in assay [19], -0.0158. Further, the composite z-score in assay [14] was -0.501 (inactive); in [20], 0.175.
For the compound `CC1=C2[C@@H](CCc3ccccc3)OB(O)C[C@@H]2[C@@H]2C(=O)N(C)C(=O)[C@@H]2C1`, the z-score in assay [1] was -0.0116; in [2], 0.417; in assay [3] it was -0.21; in [4], -2.12; in assay [5] it was 0.339; in [6], -1.18. The z-score was -0.467 (inactive) in [7]; -0.519 in assay [8]; -0.423 in [9]; 0.0857 (inactive) in assay [10]; 0.157 in [11]; -2.36 (inactive) in assay [12]. Besides, the z-score in [13] was -0.313 (inactive); in assay [15], 0.212 (inactive); in assay [16], 0.154 (inactive); in assay [17], 0.672 (inactive); in assay [18], 0.561 (inactive); in assay [19], -0.265. The composite z-score is -0.628 (inactive) in [14] and -0.239 in [20].
For the compound `COc1cccc(C)c1NC(=O)O[C@H]1[C@H](OC(=O)Nc2ccccc2-c2ccccc2)[C@H](OC(=O)Nc2ccccc2-c2ccccc2)[C@@H](OC)O[C@@H]1CO`, the z-score in [1] was -0.889; in assay [2] it was 0.328; in assay [3], 0.56; in [4], -0.632; in assay [5], -2.77; in assay [6], -0.214. For the same compound, the z-score in assay [7] was 1.33 (inactive); in assay [8], 0.198; in assay [9] it was 0.143; in [10], -1.11 (inactive); in [11], -0.589; in assay [12], -0.342 (inactive). Further, the z-score is -1.13 (inactive) in [13]; 1.11 (inactive) in assay [15]; 1.25 (inactive) in assay [16]; -0.469 (inactive) in assay [17]; 0.0517 (inactive) in assay [18]; -0.575 in [19]. In addition, the composite z-score is -0.0569 (inactive) in [14] and 0.248 in assay [20].
